In PubChem BioAssay (Tox21) one finds Potency, max activation and outcome data, which are given here for 21 compounds.

Where “and” joins values, the source holds several entries; their conditions need not be identical. Equal values may be shown once. Records with an inconclusive call do not appear. Some compounds were tested as several samples or in several runs, with calls that do not always agree. Calls of active or inactive are those of the source. Calls follow the shape of the dose curve; as a rule, active = well fitted curve in the direction sought with a large enough effect in the repeat runs; inconclusive = weak or mixed curves; inactive = no such curve, though single readings can be large; an effect the other way counts as inactive or inconclusive.

The nature of experiment [1]: Human pregnane X receptor (PXR) small molecule agonists, qHTS cell viability counter screen (AID 1346977). Also: nearly all actives have a fitted effect of over 50% in size. Also: potency is read from the fitted curve at half-maximal effect. The method in brief: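 Fluorescence read-out (CellTiter-Fluor) of viability in PXR-Luc HepG2 cells, multiplexed with the luciferase agonist read. Compounds in DMSO added after 5hr plating; 24hr total exposure at 37C, 5% CO2.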
(In general: qHTS replaces the single test concentration by a dilution series.)

Experiment [2] in a line: Caspase-3/7 induction in HepG2 cells by small molecules, qHTS assay (AID 1346978). Also: nearly all actives have a fitted effect of over 15% in size. Also: potency is read from the fitted curve at half-maximal effect. The method in brief:
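Wild-type HepG2 cells (2,000/well) were settled 5 h at 37 C, 5% CO2, then exposed to compounds in DMSO for 17 h. Caspase-3/7 activity was read by luminescence 30 min after adding Caspase-Glo 3/7 reagent at room temperature.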

The nature of experiment [3]: Caspase-3/7 induction in CHO-K1 cells by small molecules, qHTS cell viability counter screen (AID 1346979). Also: nearly all actives have a fitted effect of over 35% in size. Also: potency is read from the fitted curve at half-maximal effect. Summed up: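 CHO-K1 wt, 1,500 cells/well; 5hr pre-incubation 37C/5% CO2; compound pin transfer (DMSO); 16hr exposure; CellTiter-Fluor added, 1hr, fluorescence read.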
Experiment [4] can be described thus: Caspase-3/7 induction in CHO-K1 cells by small molecules, qHTS assay (AID 1346980). Also: nearly all actives have a fitted effect of over 15% in size. Also: potency is read from the fitted curve at half-maximal effect. Summed up:
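Wild-type cells were seeded at 1,500 per well and settled 5 hr at 37 C, 5% CO2, then exposed to DMSO-dissolved compounds for 17 hr. Caspase-Glo 3/7 reagent was added, and luminescence was read after 30min at room temperature.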

Experiment [5] in a line: Caspase-3/7 induction in HepG2 cells by small molecules, qHTS cell viability counter screen (AID 1346981). Also: nearly all actives have a fitted effect of over 30% in size. Also: potency is read from the fitted curve at half-maximal effect. Summed up: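 Cell viability is measured as a cytotoxicity counter screen alongside the Caspase-Glo 3/7 readout in identical wells. Wild-type HepG2 cells are treated with test compounds for 16 hr at 37 C before CellTiter-Fluor addition and a 1-hr incubation.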
The target in experiment [6] is Nuclear receptor subfamily 1 group I member 2 (Homo sapiens) (UniProt O75469). In words: Human pregnane X receptor (PXR) small molecule agonists, qHTS assay (AID 1346982). Also: nearly all actives have a fitted effect of over 35% in size. Also: potency is read from the fitted curve at half-maximal effect. The method in brief:
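Cells: HepG2 stably carrying PXR-Luc. Medium held 5% charcoal-stripped FBS. Compounds in DMSO added after 5 hr plating, incubated 24 hr, then luminescence quantified with ONE-Glo.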

Experiment [7] has as its target Cytochrome P450 2D6 (Homo sapiens) (UniProt P10635). In words: Cytochrome P450 Family 2 Subfamily D Member 6 (CYP2D6) small molecule antagonists: luciferase reporter qHTS assay (AID 1671196). Also: nearly all actives have a fitted effect of over 50% in size. Also: potency is read from the fitted curve at half-maximal effect. Summed up: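 Enzyme and proluciferin substrate were first combined with test chemical for 10 min at room temperature. Adding NADPH regeneration solution started a 1 h reaction, stopped with luciferin detection reagent and read by luminescence 20 min later.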
(In general: A reporter such as luciferase makes a cellular process visible.)

Experiment [8] deals with Nuclear receptor subfamily 1 group I member 2 (Rattus norvegicus) (UniProt Q9R1A7). In words: Rat pregnane X receptor (rPXR) activation by small molecules, qHTS assay (AID 1346983). Also: nearly all actives have a fitted effect of over 20% in size. Also: potency is read from the fitted curve at half-maximal effect. To be noted: rPXR luciferase reporter cells, One-Glo luminescence, 24 h; max activation: stronger effect = higher value. Summed up: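 Cell-based rPXR luciferase reporter assay, 2,000 cells per well, rested 5hr at 37 C before compound addition in DMSO, then 24 hr at 37 C. One-Glo reagent was added and luminescence read after 30 min at room temperature.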

In experiment [9] the target is Nuclear receptor subfamily 1 group I member 2 (Homo sapiens) (UniProt O75469). In words: CYP3A4 induction through human pregnane X receptor (PXR) by small molecules, qHTS assay (AID 1346984). Also: nearly all actives have a fitted effect of over 40% in size. The method in brief:
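Quantitative HTS in DPX-2 cells, i.e. HepG2 transfected with PXR response element and CYP3A4-promoter luciferase. Compounds in DMSO incubated 24hr at 37C; then P450-Glo CYP3A4 substrate, 3uM final, 3hr; One-Glo luminescence.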

For experiment [10] the target is unchanged. In words: Human pregnane X receptor (PXR) activation by small molecules, qHTS assay (AID 1346985). Also: nearly all actives have a fitted effect of over 40% in size. The method in brief: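 DPX-2 cells (HepG2 co-transfected with a PXR response element and a CYP3A4-promoter luciferase construct) were seeded at 2,000 per well, rested 5 hr at 37C, then exposed to DMSO-dissolved compounds for 24 hr. Activation was read as luciferase luminescence.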
% is scaled to controls: 0 for no effect and ±100 for the full control effect.

Nuclear receptor subfamily 1 group I member 2 (Homo sapiens), sequence (O75469 whole entry, looked up): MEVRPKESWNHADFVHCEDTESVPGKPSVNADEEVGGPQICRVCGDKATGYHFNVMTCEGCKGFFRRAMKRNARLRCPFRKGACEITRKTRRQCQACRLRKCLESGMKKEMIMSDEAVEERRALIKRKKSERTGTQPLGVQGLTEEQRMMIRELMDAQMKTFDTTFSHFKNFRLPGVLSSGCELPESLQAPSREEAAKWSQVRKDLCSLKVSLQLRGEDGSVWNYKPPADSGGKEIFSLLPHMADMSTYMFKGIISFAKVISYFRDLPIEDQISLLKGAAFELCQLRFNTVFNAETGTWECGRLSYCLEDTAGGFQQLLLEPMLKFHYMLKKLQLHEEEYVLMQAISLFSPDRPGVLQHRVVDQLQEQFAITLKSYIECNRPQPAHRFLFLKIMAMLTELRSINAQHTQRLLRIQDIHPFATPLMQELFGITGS
Nuclear receptor subfamily 1 group I member 2 (Rattus norvegicus), sequence (Q9R1A7 whole entry, looked up): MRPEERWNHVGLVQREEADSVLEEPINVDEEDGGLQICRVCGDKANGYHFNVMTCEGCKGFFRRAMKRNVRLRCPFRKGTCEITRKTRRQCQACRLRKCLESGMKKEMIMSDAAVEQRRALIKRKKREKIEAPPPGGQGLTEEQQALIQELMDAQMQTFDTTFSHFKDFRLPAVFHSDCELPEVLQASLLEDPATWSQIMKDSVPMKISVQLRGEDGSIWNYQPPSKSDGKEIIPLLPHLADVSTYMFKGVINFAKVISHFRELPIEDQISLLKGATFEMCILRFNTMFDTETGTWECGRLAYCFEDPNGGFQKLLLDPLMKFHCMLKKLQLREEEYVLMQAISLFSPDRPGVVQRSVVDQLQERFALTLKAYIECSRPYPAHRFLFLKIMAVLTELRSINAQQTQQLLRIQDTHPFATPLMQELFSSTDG
Cytochrome P450 2D6 (Homo sapiens), sequence (P10635 whole entry, looked up): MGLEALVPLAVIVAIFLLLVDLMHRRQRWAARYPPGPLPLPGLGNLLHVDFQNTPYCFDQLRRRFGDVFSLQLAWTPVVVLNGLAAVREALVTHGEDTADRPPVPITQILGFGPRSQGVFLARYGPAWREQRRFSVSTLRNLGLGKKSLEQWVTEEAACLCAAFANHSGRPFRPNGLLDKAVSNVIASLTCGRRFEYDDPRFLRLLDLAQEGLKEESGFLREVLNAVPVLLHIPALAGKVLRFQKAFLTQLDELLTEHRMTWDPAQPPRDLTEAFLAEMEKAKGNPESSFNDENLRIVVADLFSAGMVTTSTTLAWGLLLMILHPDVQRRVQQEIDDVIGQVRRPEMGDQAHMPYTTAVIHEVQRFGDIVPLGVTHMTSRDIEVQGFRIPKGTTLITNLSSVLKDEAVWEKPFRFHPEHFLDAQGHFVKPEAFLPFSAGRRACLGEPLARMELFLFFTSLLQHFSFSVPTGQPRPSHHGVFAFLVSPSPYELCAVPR

Regarding `Oc1ccc2ccccc2c1`, the Potency result in [1], in experiment [2], in [3], in experiment [4] and in experiment [5] was “inactive” throughout.

For the compound `Oc1ccc2ccccc2c1N=Nc1ccccc1`, the Potency is 27.3 µM (active) and 30.6 µM (active) in experiment [1]; 48.5 µM (active) and 27.3 µM (active) in experiment [3]; 48.5 µM (active) and 27.3 µM (active) in experiment [5]; 43.2 µM (active) and 21.7 µM (active) in experiment [6]; 35.6 µM (active) and inactive in experiment [7]. The Potency result in experiment [2] and in experiment [4] was “inactive” each time.

Regarding `OC[C@@H](O)[C@H](O)[C@H](O)[C@@H](O)CO`, the Potency result in experiment [1], in [2], in experiment [3], in experiment [4], in [5] and in experiment [6] was “inactive” throughout. In addition, the Potency result in experiment [7] is “inactive”. Also, the max activation in [8] is -0.0445% (inactive) and -4.34% (inactive). Also, the result in experiment [9] and in experiment [10] was inactive.

As to `CNC[C@H](O)[C@@H](O)[C@H](O)[C@H](O)CO`, the Potency entry in experiment [1], in experiment [2], in [3], in [4], in [5] and in experiment [6] was “inactive” each time. For the same compound, the Potency entry in experiment [7] was “inactive”. The max activation in experiment [8] was -2.23% (inactive). Besides, the call in experiment [9] and in experiment [10] was inactive.

Take `Nc1cc(-c2ccncc2)c[nH]c1=O`: the Potency result in experiment [1], in [2], in experiment [3], in [4], in experiment [5] and in [6] was “inactive” throughout. Besides, in experiment [8], the max activation was -1.94% (inactive). The outcome in [9] and in [10] was inactive. Moreover, the Potency in [7] is 31.7 µM (active) and 17.4 µM (active).

As to `Oc1ccc(OCc2ccccc2)cc1`, the Potency result in experiment [1], in experiment [2], in [3], in [4] and in experiment [5] was “inactive” throughout. Further, the Potency in experiment [6] is 30 µM (active). Moreover, the max activation in experiment [8] is -0.536% (inactive). In addition, in experiment [9], the outcome was inactive.

Consider `CC1=C(/C=C/C(C)=C/C=C/C(C)=C/CO)C(C)(C)CCC1`, for which the Potency result in [1], in experiment [2], in experiment [4] and in experiment [5] was “inactive” throughout. The Potency in experiment [3] was 69.4 µM (active); in experiment [6], 55.1 µM (active) and 32.3 µM (active).

For `Cc1cc(Cc2ccc(N)c(C)c2)ccc1N`, the Potency result in experiment [1], in [2], in [3], in experiment [4] and in experiment [5] was “inactive” each time. Besides, in [6], the Potency is 61.1 µM (active).

Take `CCCCOCCOCCOC(=O)CCCCC(=O)OCCOCCOCCCC`: the Potency entry in [1], in experiment [2], in experiment [3], in experiment [4], in experiment [5] and in experiment [6] was “inactive” in each case.

For the compound `O=S(=O)(O)CCS`, the Potency entry in experiment [1], in [2], in [3], in experiment [4], in experiment [5] and in [6] was “inactive” throughout. Moreover, the max activation in experiment [8] was -3.83% (inactive). Further, the outcome in [9] and in experiment [10] was inactive. Further, the Potency in experiment [7] was 31.3 µM (active) and inactive.

As for `O=C1O[C@H](CO)[C@@H](O)[C@H](O)[C@H]1O`, the Potency result in experiment [1], in experiment [2], in [3], in experiment [4], in experiment [5] and in experiment [6] was “inactive” each time. Also, the Potency entry in experiment [7] is “inactive”. In addition, the max activation in experiment [8] was 1.43% (inactive). The result in experiment [9] and in experiment [10] was inactive.

Regarding `O=C(O)c1cc(-c2ccccc2)nc2ccccc12`, the Potency result in experiment [1], in experiment [2], in experiment [3], in experiment [4], in [5] and in [6] was “inactive” in each case.

Regarding `NS(=O)(=O)c1cc2c(cc1Cl)NC=NS2(=O)=O`, the Potency entry in experiment [1], in experiment [2], in experiment [3], in experiment [4] and in experiment [5] was “inactive” each time.

Turning to `CC#C[C@]1(O)CC[C@H]2[C@@H]3CCC4=CC(=O)CCC4=C3[C@@H](c3ccc(N(C)C)cc3)C[C@@]21C`, the Potency entry in experiment [1], in experiment [2] and in [4] was “inactive” in each case. Further, the Potency in experiment [3] is 30.6 µM (active); in experiment [5], 30.6 µM (active); in experiment [6] it was 48.6 µM (active) and 23.7 µM (active); in [8] it was 10 µM (active); in experiment [7], 63.3 µM (active) and 38.9 µM (active). Further, in experiment [9], the call was inactive.

Regarding `CN(CCOc1ccc(CC2SC(=O)NC2=O)cc1)c1ccccn1` (configuration not stated), the Potency entry in experiment [1], in [2], in experiment [3], in experiment [4] and in experiment [5] was “inactive” throughout. Besides, in experiment [6], the Potency was 54.2 µM (active) and inactive. Further, the max activation in experiment [8] is -1.4% (inactive). The call in experiment [10] was inactive.

Turning to `COC(=O)c1ccccc1O`, the Potency result in experiment [1], in experiment [2], in experiment [3], in experiment [4], in experiment [5] and in experiment [7] was “inactive” throughout. In addition, in experiment [6], the Potency is 34.4 µM (active) and inactive. Further, the max activation in experiment [8] was -0.564% (inactive). Moreover, the compound was called inactive in experiment [9] and in [10].

As for `CN(C)c1ccc(C(=N)c2ccc(N(C)C)cc2)cc1`, the Potency in [1] was 17.8 µM (active) and 23.4 µM (active); in experiment [2], 2.4 µM (active) and inactive; in experiment [3], 30.3 µM (active) and 18.6 µM (active); in experiment [5], 42.7 µM (active) and 46.7 µM (active); in experiment [6], 2.14 µM (active) and 14.8 µM (active); in [7], 125 nM (active) and 76.7 nM (active). In [4], the Potency entry is “inactive”.

On to `CC(=O)Nc1ccc(C(=O)O)cc1`, for which the Potency entry in [1], in experiment [2], in experiment [3], in [4], in experiment [5] and in [6] was “inactive” each time. In addition, the Potency result in experiment [7] was “inactive”. In [8], the max activation was -3.56% (inactive). Besides, the compound was called inactive in experiment [9] and in experiment [10].

Turning to `CC(C)(N=C=O)c1cccc(C(C)(C)N=C=O)c1`, the Potency entry in [1], in [2], in experiment [3], in experiment [4] and in [5] was “inactive” in each case. Also, the Potency is 10.8 µM (active) and 61.1 µM (active) in experiment [6]; 35.3 µM (active) in [7].

Turning to `C[C@@H]1O[C@@H](OC[C@H]2O[C@@H](Oc3c(-c4ccc(O)c(O)c4)oc4cc(O)cc(O)c4c3=O)[C@H](O)[C@@H](O)[C@@H]2O)[C@H](O)[C@H](O)[C@H]1O`, the Potency result in experiment [1], in experiment [2], in experiment [3], in experiment [4], in [5] and in experiment [6] was “inactive” throughout. In experiment [7], the Potency result was “inactive”. In addition, the max activation in experiment [8] is -1.22% (inactive). Further, the compound was classed as inactive in experiment [9] and in [10].

For the compound `ClC1=C(Cl)C(Cl)(Cl)C(Cl)=C1Cl`, the Potency result in [1], in experiment [2], in experiment [3], in experiment [5], in experiment [6] and in experiment [7] was “inactive” each time. For the same compound, the Potency entry in experiment [4] was “inactive and 68.6 µM (active)”.
